Measured values as given in PubChem BioAssay (EPA / NIEHS).
Inconclusive results are not listed. Activity calls are given as the source filed them. The calls were made as follows: active = hit-call score of the fitted dose curve at least 0.9, where 1 is the maximum; inconclusive = response in the unintended direction; inactive = score below 0.9.

target: human Vitamin D Receptor (VDR), VDR (gene 7421) (UniProt P11473); assay: ATG_VDR_TRANS: Attagene TRANS-FACTORIAL HepG2 Assay for human Vitamin D Receptor (VDR) (AID 2283022)
Sequence (P11473 whole entry, looked up, the tested form may be a part): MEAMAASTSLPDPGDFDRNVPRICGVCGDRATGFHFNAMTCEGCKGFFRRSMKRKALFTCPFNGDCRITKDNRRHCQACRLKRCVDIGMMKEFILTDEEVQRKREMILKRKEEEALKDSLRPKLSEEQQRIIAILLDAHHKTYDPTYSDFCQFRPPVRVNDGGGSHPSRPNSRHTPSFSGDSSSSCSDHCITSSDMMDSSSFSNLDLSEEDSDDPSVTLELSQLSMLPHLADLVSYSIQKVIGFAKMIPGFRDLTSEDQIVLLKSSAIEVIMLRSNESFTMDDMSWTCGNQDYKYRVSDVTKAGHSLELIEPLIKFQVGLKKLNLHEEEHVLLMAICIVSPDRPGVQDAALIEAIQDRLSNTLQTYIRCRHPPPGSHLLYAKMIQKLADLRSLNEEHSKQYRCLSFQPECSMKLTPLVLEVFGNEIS
Summary of the method: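 HepG2 cells were transiently transfected with GAL4-UAS reporter units and a chimeric VDR-Gal4 construct, then dosed for 24 hours. Reporter mRNA was quantified by RT-PCR, fluorescent labeling, HpaI digestion and capillary electrophoresis; gain of signal analysed vs DMSO.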

outcome, inactive:
O=C(O)c1snc(Cl)c1Cl, Cc1c(N(C)C)c(=O)n(-c2ccccc2)n1C, N#Cc1nc(Cl)c(Cl)c(Cl)c1Cl, COc1ccc(O)cc1, COC(=O)C1=C(C)NC(C)=C(C(=O)OCCN(C)Cc2ccccc2)C1c1cccc([N+](=O)[O-])c1 (centres undefined), CN(C)CCCN, CC(C)(C#N)c1cc(Cn2cncn2)cc(C(C)(C)C#N)c1, CO[Si](CCCn1c(=O)n(CCC[Si](OC)(OC)OC)c(=O)n(CCC[Si](OC)(OC)OC)c1=O)(OC)OC, CCN(CC)c1ccc2c(-c3ccccc3C(=O)O)c3ccc(=[N+](CC)CC)cc-3oc2c1, CC1=CCC(O)(C(C)C)CC1 (centres undefined), COc1cccc(OC)c1, C/C=C(\C)C(=O)OCc1ccccc1, O=C(COc1ccc(Cl)cc1)N1CCN(Cc2ccc3c(c2)OCO3)CC1, O=C1c2ccccc2C(=O)N1SC1CCCCC1, O=c1[nH]nnc2ccccc12, CC(C)(C)c1n[nH]c(=S)n(N)c1=O, CC(C)(C)C(=O)c1ccccc1, NCCCN1CCOCC1, COc1cc2ncnc(Nc3cccc(Cl)c3)c2cc1OC, O=C1C(c2[nH]c3ccc(S(=O)(=O)O)cc3c2O)=Nc2ccc(S(=O)(=O)O)cc21, CCCCCCCCC, Cc1ncc([N+](=O)[O-])n1C, Fc1c(F)c(F)c(Br)c(F)c1F, Nc1cc(Cl)c(O)c(Cl)c1, O=C1NC(=O)c2ccccc21, O=[N+]([O-])c1ccc(Nc2ccc(Nc3ccccc3)c(S(=O)(=O)O)c2)c([N+](=O)[O-])c1, CNCCCC12CCC(c3ccccc31)c1ccccc12, CCCC(=O)OCCC(C)CCC=C(C)C (centres undefined), CC(=O)OCc1ccc2c(c1)OCO2, CC(C)=CCCC(C)CC=O (centres undefined), CC(=O)c1c(C)cc(C(C)(C)C)cc1C, CC1=CCC2C(C1)C2(C)C (centres undefined), O=S(=O)(O)c1ccc(O)c2ncccc12, CC(c1cc2ccccc2s1)N(O)C(N)=O (centres undefined), C=C(C)C(=O)NCCCN(C)C, N#Cc1ccccc1, CC(C)=CCC/C(C)=C/COC=O, CCN(CC)c1ccc(C(=C2C=CC(=[N+](CC)CC)C=C2)c2ccc(S(=O)(=O)O)cc2S(=O)(=O)[O-])cc1, CC(CCO)CCc1ccccc1 (centres undefined)
